# Bioassay records (PubChem BioAssay)
# SW480 rerep = A quantitative high throughput screen for small molecules that induce DNA re-replication in SW480 colon adenocarcinoma cells; Potency, µM (series often up to 46.1 µM), inactives show at the top dose re-replication activation, usual class: activators; actives 1.8% (n = 340,000); SW480 DNA re-replication, Hoechst DNA content imaging, 48 h; note: potency is the fitted concentration of half-maximal effect; % of control where 0% means no effect; nearly all actives have a fitted effect of over 55% in size
#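 First, 250 cells per well were seeded. Next, compound or vehicle (23 nL) was pinned in, plates sat 48 hr at 37 C. Finally Hoechst was added for 40 min before fluorescence scanning.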
# MCF10A rerep = A quantitative high throughput screen for small molecules that induce DNA re-replication in MCF 10a normal breast cells | MCF 10A DNA re-replication, Hoechst nuclear intensity, 48 h | Potency, µM (titrated, usually from 46.1 µM), for inactives: at the highest dose activity, positive = re-replication, actives largely listed as activators | actives 2.9% (n = 350,000) | AID 624296, 2012; note: potency is the fitted concentration of half-maximal effect; % of control where 0% means no effect; nearly all actives have a fitted effect of over 50% in size
# Giardia killer = Small Molecules that selectively kill Giardia lamblia: qHTS. activity change, % at 7.66 µM, hits read low. AID 540267, 2011. actives 0.15% (n = 340,000). Giardia lamblia trophozoite viability; in the data active = activity change below about -80%; inconclusive = between about -30% and that limit;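 note: parasites exposed to compound for two days anaerobically before the ATP read; % is set by controls: 0 for no effect and ±100 for the full control effect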
#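 Anaerobic 48 hrs incubation at 37 deg C of 100 trophozoites/well with test compounds; ATPLite 1-Step luminescence, 15-30 min RT, reports cellular ATP as viability.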
# IL1B secr inh = qHTS for Inhibitors of Inflammasome Signaling: IL-1-beta AlphaLISA Primary Screen | THP-1 LPS/ATP IL-1B secretion, AlphaLISA, 16 h; active compounds read low | activity change, % at 57.5 µM | actives 4.7% (n = 360,000) | AID 743279, 2014; in the data active = activity change below about -50%; inconclusive = mostly about -30% to -49%; note: % is set by controls: 0 for no effect and ±100 for the full control effect
#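 THP-1 cells pretreated 1 hr with compounds (up to 57.5 uM final), then stimulated with LPS (250 ng/mL final) plus ATP (1.25 mM final); secreted IL-1B measured by AlphaLISA after 16 hr, decreased signal indicating inhibition.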
# Vif-APOBEC3F blk = qHTS for Inhibitors of Vif-A3F Interactions: qHTS | HeLa A3F-eYFP + Vif (tagged APOBEC3F with the HIV-1 protein that degrades it), YFP fluorescence increase | Potency, µM (series often up to 46.1 µM), for the others: at the top dose activity, negative = active | actives 0.2% (n = 390,000); note: potency is the fitted concentration of half-maximal effect; % of control where 0% means no effect; nearly all actives have a fitted effect of over 65% in size
#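 HeLa cells stably expressing A3F-eYFP plus Vif, plated and incubated overnight at 37 deg C, then exposed to compounds overnight at 37 deg C. Blocked degradation read as raised yellow fluorescence (Ex 488/Em 500-530).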
# Vif-A3G inh = qHTS for Inhibitors of Vif-A3G Interactions: qHTS. actives 0.076% (n = 410,000). HeLa A3G-eYFP + Vif (tagged APOBEC3G with the HIV-1 protein that degrades it), YFP fluorescence, overnight. Potency, µM (top dose mostly 46.1 µM), without a hit: top-dose activity, negative = active, actives largely listed as inhibitors. DNA dC->dU-editing enzyme APOBEC-3G (Homo sapiens), Q9HC16. AID 602310, 2012; note: potency is the fitted concentration of half-maximal effect; % is set by controls: 0 for no effect and ±100 for the full control effect; nearly all actives have a fitted effect of over 60% in size
# Target sequence (Q9HC16 whole entry, looked up): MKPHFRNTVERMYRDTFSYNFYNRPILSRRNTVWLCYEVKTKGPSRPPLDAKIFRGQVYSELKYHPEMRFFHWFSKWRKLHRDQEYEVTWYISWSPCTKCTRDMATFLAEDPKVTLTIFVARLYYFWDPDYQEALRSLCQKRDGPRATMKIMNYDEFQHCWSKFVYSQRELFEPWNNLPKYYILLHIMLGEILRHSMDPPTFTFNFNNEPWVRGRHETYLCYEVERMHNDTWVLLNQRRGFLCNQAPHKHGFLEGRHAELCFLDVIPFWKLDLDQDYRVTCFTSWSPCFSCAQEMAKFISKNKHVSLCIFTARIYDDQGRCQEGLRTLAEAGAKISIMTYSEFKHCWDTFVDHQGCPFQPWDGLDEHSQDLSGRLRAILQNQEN
#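 HeLa cells stably expressing Vif and C-terminally eYFP-tagged A3G, seeded overnight at 37 deg C, then exposed to compound by pintool overnight at 37 deg C. Rise in yellow fluorescence (Ex 488/Em 500-530, Acumen) marks blocked Vif-driven A3G degradation.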
# * = called active by the depositor; i = inactive; ? = inconclusive; . = no result shown; [ ] = dose if it differs, or a comment. This is a sample that favours compounds with a hit; in the whole collection about 6.9% have one here. Unless noted, calls come from the whole dose curve; as a rule, active = well fitted curve in the direction sought with a large enough effect; inconclusive = small, poorly fitted or top-dose-only effect, or another doubt; inactive = no such curve, though single readings can be large; an effect the other way counts as inactive or inconclusive.
SMILES,SW480 rerep,MCF10A rerep,Giardia killer,IL1B secr inh,Vif-APOBEC3F blk,Vif-A3G inh
COc1ccc(CNC(=O)Cn2cnc3c(NCc4ccccc4)ncnc32)cc1,13µM*,?,0.4,64.8,-6.5%,-24.2%
CN1CCc2c(sc(NC(=O)CS(=O)(=O)c3ccccc3)c2C(N)=O)C1,-380.6%,-14.5%,0.8,-5.6,6.3%,0.0%
C(=N\Nc1ccccn1)/c1ccc2c(c1)OCCO2,-4.5%,-43.1%,-16.6,-69.2*,3.5%,-2.4%
CCn1c(=O)n(CC)c2cc(N3CCCCC3)c(NC(=O)Nc3cc(Cl)ccc3OC)cc21,.,.,.,.,2.8%,0.8%
Cc1ccc(-c2cn3nc(N4CCCC(C(=O)NCc5ccccc5F)C4)sc3n2)cc1 (stereo not given),.,.,.,.,4.3%,-1.6%
Cc1cc(NC(=O)c2ccc(NC(=O)C3CC3)cc2)no1,-5.7%,-0.2%,5.9,-1.6,-6.3%,7.1%
COc1ccc2c(c1)c1c(c(=O)n(-c3cccc(C)c3)c(=O)n1CC(=O)NCC1CCCO1)n2C (stereo not given),.,.,.,.,-0.2%,3.7%
CN(c1ccc(O)cc1)S(=O)(=O)c1ccc2ccccc2c1,3.7%,?,-20.2,-62.2*,8.9%,-18.2%
O=C1/C(=C\c2cc(Cl)c(O)c(Cl)c2)SC(=S)N1Cc1ccccc1,?,2.06µM*,-4.9,-18.9,-86.0%,2.7%
CCCCNC(=O)CSc1nc2nc(C)c(Cc3ccccc3C)c(C)n2n1,.,.,.,.,-18.9%,1.2%
COc1cc(OC)cc(-c2sc3ccc(OC)cc3c2-c2ccc(OCCN3CCCCC3)cc2)c1,?,18.4µM*,-9.1,-22.8,3.8%,-17.5%
COc1ccc(-n2nc([N+](=O)[O-])c(=NCc3cccnc3)n2O)cc1,-6.5%,-5.7%,-96.6*,23.3,-19.9%,-1.7%
CCOc1cccc(C2c3c(oc4ccccc4c3=O)C(=O)N2c2nc(C)c(C(=O)OC)s2)c1 (stereo not given),.,.,.,.,10.3%,5.3%
Cc1ccc(-c2c(C)sc(NC(=O)C3C4CCC(O4)C3C(=O)O)c2C(=O)OC(C)C)cc1 (stereo not given),4.9%,-10.3%,-2.0,5.9,0.7%,1.8%
COc1cc(C(=O)Nc2cc3c(cc2C)n(C)c(=O)c(=O)n3C)cc(OC)c1OC,.,.,.,.,-18.6%,-1.7%
Cc1ccc(NC(=O)C(=O)NCCc2sc(-c3ccc(Cl)cc3)nc2C)cc1C,.,.,.,.,-2.6%,-0.4%
CCc1cc(SC#N)cc(CC)c1NC(=O)CCl,23.1µM*,16.4µM*,-6.4,-99.6*,-2.1%,-12.7%
COc1ccc(/C=N/NC(=O)c2sccc2C)c2ccccc12,?,11.6µM*,-4.1,-6.0,-2.0%,5.5%
COc1ccc(NC(=O)c2cc(-c3ccccn3)nc3c(C)cc(C)cc23)c(C)c1,?,10.3µM*,1.8,23.6,-16.4%,-15.7%
CCOc1ccc(NC(=O)Cn2cc(C(=O)c3ccc(F)cc3)c(=O)c3cc4c(cc32)OCO4)cc1,.,.,.,.,7.8%,1.3%
CCCN1CNc2c(c(=O)[nH]c(=S)n2CCc2cc(Cl)ccc2Cl)C1,.,.,i,.,.,.
CN1CCN(c2ccc(-c3ccc4ccccc4n3)cc2)CC1,?,13µM*,?,-65.3*,3.4%,7.2%
OC1CC2CCC(C1)N2CCCN1c2ccccc2Sc2ccc(Cl)cc21 (stereo not given),?,?,-7.9,-80.7*,13.2%,-19.5%
CCCCC(CC)CNC(=O)CCCc1nnc2n(CCC)c(=O)c3sccc3n12 (stereo not given),.,.,.,.,0.7%,-0.6%
CC(C)(C)c1cc(=O)n(-c2ccccc2)[nH]1,?,?,-27.8,-97.5*,3.2%,-18.1%
SMILES,SW480 rerep,MCF10A rerep,Giardia killer,IL1B secr inh,Vif-APOBEC3F blk,Vif-A3G inh
Cc1ccc(NC(=O)CN2CCN(S(=O)(=O)c3ccc(C(C)C)cc3)CC2)cc1F,.,.,.,.,3.4%,4.5%
COc1cccc(-n2nnnc2SCC(=O)NCCc2ccccc2)c1,-1.8%,-0.9%,-1.2,1.2,4.2%,-7.8%
CCC1=Nc2cc(C(=O)N3CCC(C)CC3)ccc2Sc2ccc(C)cc21,.,.,.,.,0.3%,4.8%
CC(C)Cc1cc(CN2CCC(CO)(Cc3cccc(C(F)(F)F)c3)CC2)[nH]n1,?,28.9%,10.4,-81.8*,2.7%,-1.1%
CC1CCN(C(=O)c2ccc3ccccc3c2)CC1,2.7%,-0.6%,10.9,7.0,1.8%,-5.2%
CCc1ccc(-n2c(CCC(=O)O)ccc2-c2ccc(F)cc2)cc1,.,.,.,.,0.8%,-1.1%
O=C(NCCc1ccc(F)cc1)C(=O)NCC1CCCN1S(=O)(=O)c1ccccc1 (stereo not given),?,?,-2.7,-79.7*,-7.3%,-27.7%
COc1ccccc1CN(Cc1cc2cc(C)ccc2[nH]c1=O)Cc1nnnn1CC1CCCO1 (stereo not given),-0.9%,?,-7.1,-62.6*,-4.4%,0.2%
Cc1[nH]c2ccccc2c1C1(O)C(=O)N(Cc2ccccc2)c2ccc(Br)cc21 (stereo not given),.,.,.,.,-6.6%,-26.1%
O=C(Nc1nc2ccccc2s1)c1cc2c(s1)-c1ccccc1OC2,6.51µM*,?,-11.7,-5.6,?,-9.2%
COc1cc(C(=O)NC(C)CCc2ccccc2)cc(OC)c1OC (stereo not given),-1.6%,?,-8.3,2.6,1.3%,-1.3%
COc1ccc(/C=C2/Sc3ccc(C(=O)NCCCN4CCOCC4)cc3NC2=O)cc1OC,20.6µM*,18.4µM*,-7.0,43.3,?,?
COc1ccccc1NC(=O)CSc1nc(O)cc(=O)n1-c1ccccc1OC,10.8%,14.6µM*,-26.0,11.7,-15.3%,-2.1%
COC(=O)[C@H](CCSC)NC(=O)c1cc2c(cn1)[nH]c1ccccc12,2.9%,3.2%,-8.5,-80.2*,-1.6%,-3.7%
CCOC(=O)c1cccc(NC(=O)N2CC(CC)Oc3ccccc32)c1 (stereo not given),.,.,.,.,3.1%,-12.3%
COc1ccc(N2C(=O)CC(Sc3nnnn3-c3ccc(F)cc3)C2=O)cc1 (stereo not given),10.3µM*,?,-1.7,-15.7,4.9%,-0.1%
COc1ccc(OC)c(/C=C/C(=O)N2CCCc3ccccc32)c1,10.4%,-0.1%,10.2,-76.7*,-5.2%,-4.4%
Cc1cc(Br)ccc1NC(=O)c1ccc(NS(=O)(=O)c2c(C)noc2C)cc1,.,.,.,.,4.6%,3.3%
Cc1cc(C)c2nc(-c3ccccn3)cc(C(=O)NCc3ccc(S(N)(=O)=O)cc3)c2c1,-1.7%,12.6µM*,22.9,112.3,-5.5%,-3.3%
